Assay results published in PubChem BioAssay AID1852 (Sanford-Burnham Center for Chemical Genomics, 2009).
Screen size: about 2,500 compounds; about 1,100 (44%) were called active.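 How the source made its calls: active means inhibition above 50% at 4 µM in the single-point screen; inactive means inhibition of 50% or less.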 The set was probably picked from earlier hits. This is one part of the list.

Assay: TNF-a-driven NF-kB reporter inhibitors, primary screen, selectivity assay for NOD1/NOD2 signaling inhibitor project, cell-based, HEK293T NF-kB-Luc, luminescence (AID 1852)
Details: TNF-a induced, 14 h, at 4 µM, stronger effect = higher value

SMILES | inhibition
Cc1ccc(CS(=O)(=O)c2ccc(C(=O)N3CCN(c4ccccn4)CC3)cc2[N+](=O)[O-])cc1 | 53% (active)
O=[N+]([O-])c1ccc(NC(=S)NCCc2ccc(Cl)cc2)cc1 | 87.9% (active)
O=C(CSc1nc2nc(-c3cccs3)cc(C(F)(F)F)c2c(=O)[nH]1)Nc1ccc(F)c(F)c1 | 86% (active)
Cc1ccc(-n2c(-c3ccc(Br)cc3)c[n+]3c2CCc2ccc4cccnc4c2-3)cc1 | 85% (active)
COc1ccc(NC(=O)COC(=O)/C=C/C(=O)OCC(=O)Nc2ccc(OC)c(Cl)c2)cc1Cl | 17.7% (inactive)
COc1ccc(S(=O)(=O)NC(C)C(=O)Nc2cccc([N+](=O)[O-])c2)cc1 (stereo unspecified) | 36.7% (inactive)
O=C(/C=C/c1ccc([N+](=O)[O-])s1)N1CCN(c2ccccc2)CC1 | 10.5% (inactive)
O=C(Nc1nnc(-c2ccco2)o1)c1ccc2ccccc2c1 | 77.9% (active)
Cc1ccc(NC(=O)c2ccc(S(=O)(=O)NCC3CCCO3)cc2)cc1C (stereo unspecified) | 4.7% (inactive)
CC(=O)NC(=C(Cl)Cl)S(=O)(=O)c1ccccc1 | 42.6% (inactive)
COC(=O)C1CCCCN1C(=O)c1cc(COc2cccc3cnccc23)on1 (stereo unspecified) | 53.1% (active)
CCOC(=O)N1CCN(C(=O)c2ccc(Cn3c(=S)[nH]c4cc5c(cc4c3=O)OCO5)cc2)CC1 | 55.2% (active)
COc1cc(/C=N\NC(=O)c2ccc(-c3ccccc3)cc2)cc(Br)c1O | 43% (inactive)
COc1ccc2[nH]c(C(=O)N/N=C/c3ccc(O)cc3O)cc2c1 | 48.1% (inactive)
CC(C)C[C@H](NC(=O)c1nc[nH]c1C(=O)N1CCN(C(=O)OC(C)(C)C)CC1)C(=O)OC(C)(C)C | 2.4% (inactive)
Cc1cc(NC(c2cccnc2)c2ccc3cccnc3c2O)no1 (stereo unspecified) | 99.8% (active)
CC(C)(C)c1ccc(-c2noc(CCC(N)=O)n2)cc1 | 73.6% (active)
CCn1nc([N+](=O)[O-])c(C(C#N)c2nc3cc(C(F)(F)F)ccc3s2)c(Cl)c1=O (stereo unspecified) | 34.1% (inactive)
Cc1ccc(NC(=O)c2ccccc2NS(=O)(=O)c2ccc(Cl)s2)cc1 | 71.2% (active)
Cc1cc(C(=O)NC2CCCc3c2cnn3-c2ccc(C)c(C)c2)n(C)n1 (stereo unspecified) | 74.6% (active)
C/C(=N\NC(=O)c1ccc2c(c1)OCCO2)c1ccccc1 | 14% (inactive)

SMILES | inhibition
Cc1ccc(S(=O)(=O)c2cc3cc(Br)ccc3oc2=O)cc1 | 58.4% (active)
CC(NC(=O)OC(C)(C)C)C(=O)Oc1cc2oc(=O)cc(-c3ccccc3)c2cc1Cl (stereo unspecified) | 84.3% (active)
Cc1ccc(C)c(-n2c3nc(=O)[nH]c(=O)c-3cc3cc([N+](=O)[O-])ccc32)c1 | 58.5% (active)
CCCCn1c(SCC(=O)Nc2nnc(CC)s2)nc2c1c(=O)n(C)c(=O)n2C | 51.6% (active)
Cc1nc2sc(C(N)=O)c(N)c2c2c1CCCC2 | 92.8% (active)
COc1cccc(C(=O)/C=C/c2ccc(OCC#N)c(OC)c2)c1 | -58.9% (inactive)
COc1cccc(/C=C/C(=C2/C(=O)N(c3ccccc3)N=C2C)c2ccccc2)c1OC | 7.3% (inactive)
CC(=O)Nc1nc(C)c(-c2csc(Nc3ccc(O)cc3)n2)s1 | 58.5% (active)
CN(c1ccccc1)S(=O)(=O)c1cccc(NC(=O)c2cc(=O)c3ccccc3o2)c1 | 63.9% (active)
COc1ccc(-c2cc(C)no2)cc1S(=O)(=O)N1CCN(c2ccc([N+](=O)[O-])cc2)CC1 | 44.5% (inactive)
Cc1cccc(-n2ncc3c2CCCC3NC(=O)C2(C(N)=O)CC2)c1C (stereo unspecified) | 29.3% (inactive)
O=C(CSc1nnc2ccc3ccccc3n12)N1CCOCC1 | -57.3% (inactive)
Cc1[nH]nc2ncc(C(=O)c3ccccc3O)cc12 | 67.9% (active)
Fc1ccc(CSc2nnc(-c3ccncc3)o2)cc1 | 70.1% (active)
COc1ccc2[nH]c3c(c2c1)CCN1C(=O)N([C@@H](C)C(=O)NC2CC2)C(=O)[C@]31C | 24.6% (inactive)
O=C(/C=C/c1ccncc1)c1ccc2c(c1)OCCO2 | -1.4% (inactive)
COc1cc2ncnc(NCCc3ccccc3)c2cc1OC | 4.6% (inactive)
Cn1nccc1C(=O)N1CCN(c2ccccc2F)CC1 | -23.6% (inactive)
COCCCn1c(=O)c2sccc2n(Cc2cccc(C)c2)c1=O | 29.7% (inactive)
COC(=O)c1cccc2c1-c1ccccc1/C2=N/O | 67.3% (active)
Cc1ccc(C)c(S(=O)(=O)Nc2cc(SCC(=O)O)c(O)c3ccccc23)c1 | 105% (active)

SMILES | inhibition
Cc1ccc([N+](=O)[O-])cc1N=Nc1c(-c2ccc([N+](=O)[O-])cc2)[nH]n(C(N)=S)c1=O | 80.4% (active)
CCOC(=O)c1cc(-c2ccccc2)sc1NC(=O)c1cc(OC)c(OC)c(OC)c1 | -26.7% (inactive)
COc1ccc(OC)c(Nc2c3ccccc3nc3ccccc23)c1 | 20.8% (inactive)
Cc1cccc(-c2nc(CSc3nc4c(c(=O)[nH]3)CCC4)c(C)o2)c1 | 37% (inactive)
COc1cc(/C=N/NC(=O)c2ccc(-c3ccccc3)cc2)cc(OC)c1OC | 63.8% (active)
O=C(NC1CCCC1)c1sc(=S)n2c1[nH]c(=O)c1ccccc12 | 72.6% (active)
Cc1ccc(Cl)cc1NC1=C/C(=N\S(=O)(=O)c2cccs2)c2ccccc2C1=O | 102% (active)
O=C(N/N=C/c1ccc[nH]1)c1cc(-c2ccc(Cl)cc2)nc2ccccc12 | 3.4% (inactive)
Cc1ccccc1NC1=C/C(=N\S(=O)(=O)c2cccs2)c2ccccc2C1=O | 108% (active)
O=[N+]([O-])c1cc(Cl)c(O)c2ncccc12 | 102% (active)
O=C(Nc1nnc(-c2ccc(Cl)s2)o1)C1CC1 | -5.5% (inactive)
Cc1ccc2c(c1)c(/C=C/c1cc[n+](C)cc1)c(C)n2C | 24.2% (inactive)
C/C(=N\NC(=O)c1cc(C2CC2)nc2ccccc12)c1ccc(O)cc1O | 66.6% (active)
O=C(COc1ccc2c(-c3ccccc3)cc(=O)oc2c1)Nc1ccc(CCO)cc1 | 44.2% (inactive)
CCCc1cc(NC(=O)CCl)n(-c2ccccc2)n1 | 40.2% (inactive)
Cc1cc(=O)n(C)c(=O)n1CCCCOc1ccc([N+](=O)[O-])cc1 | 24.7% (inactive)
COc1cc(/C=N/NC(=O)c2cc3c(ccc4ccccc43)o2)cc(OC)c1O | 36.5% (inactive)
COc1ccc(CCNc2ncnc3sccc23)cc1OC | 60.1% (active)
CCCc1nc2c(=O)n(C)c(=O)nc-2n(C)n1 | 105% (active)
